From the OligoGym collection come the findings set out here.
Further: reference of the scale not given here.

The target of the first experiment is KIR2DL5B. Kind of experiment: pooled miR-30 sensor sort-seq; sequence = guide strand. The conditions noted are these: shRNA.
On to TACATGGGAGCTAGCAACCCGG, for which the sensor-assay potency score (higher = more potent) is -1.49. Still for that read-out and setting: the same measure for TTGTACAGACTGAAGATGGTAA: -0.188; for AACTACTTGAAGAGTTTCCTGT: 0.126. Still for that read-out and setting: the same measure for TTCTTTTTGTTGGAGCAGCAGC: -0.965.

The target of the next experiment is KLC3. The experiment is described as above. The conditions noted are these: shRNA.
Sequence TTTCTTTGTACAGCTCTTCCGC came in with a sensor-assay potency score (higher = more potent) of -0.28. Same read-out and setting: next, TTGGAGAGTGAGCTGCTGCGGC: -0.586.

Regarding TTGATACTTGTTCTGTTTCAGG, the sensor-assay potency score (higher = more potent) is -0.751.

As to TCTTTGTACAGCTCTTCCGCTT, the sensor-assay potency score (higher = more potent) was -0.542. Same read-out and setting: the same measure for TTGAGTGACATGGCTCTCTTCA: -0.297. Same read-out and setting: the same measure for ATCTTGGAGAGTGAGCTGCTGC: -1.26; for TTCTGTTTCAGGTAGGCTGAGG: -0.432; for TTCTTTGTACAGCTCTTCCGCT: -0.475. On the same count and under the same terms, next, TTGTACTTGTTCTGGTCCCGGT: -0.388; TTCTTTGTACTTGTTCTGGTCC: -0.164; TTGTACAGCTCTTCCGCTTGTT: 0.24. Sequence TTTGTACTTGTTCTGGTCCCGG gave a sensor-assay potency score (higher = more potent) of -0.559.

A further experiment concerns the target KLF14. The description is as above. The following applies: shRNA.
Regarding TACTCGATCATATCTGGATGAT, the sensor-assay potency score (higher = more potent) is -0.368.

Regarding TTGAGGTGCGACGACTTGTAAT, the sensor-assay potency score (higher = more potent) is -1.63. TAAACTTCTTGTCGCAGTCGAG registered a sensor-assay potency score (higher = more potent) of -0.734. Same read-out and setting: the same measure for ATAGGCTTTGGTGCAGCCCGGG: -0.764; for TTCTTGTCGCAGTCGAGCCAGT: -1.02. As to TTGGTCAGGTGGTCGCTCCGGG, the sensor-assay potency score (higher = more potent) is -0.324. TATCTGGATGATAGGTTGGGTG returned a sensor-assay potency score (higher = more potent) of -1.33. The same measure, in the same setting: next, TAGGCTTTGGTGCAGCCCGGGA: -1.12; TTGTAATAGGCTTTGGTGCAGC: -0.333; ATATCTGGATGATAGGTTGGGT: -0.162.

Sequence TCGCAGTCGAGCCAGTCGCAGG registered a sensor-assay potency score (higher = more potent) of -1.84.

Turning to AAACTTCTTGTCGCAGTCGAGC, the sensor-assay potency score (higher = more potent) was -1.65.

The target of another experiment is KLF15. The description is as above. The following applies: shRNA.
As to TTTGGTGTACATCTTGCTGCAG, the sensor-assay potency score (higher = more potent) came to 0.126. Same read-out and setting: next, TAGCACTAAAGTTCTGGCCTTG: -0.309; TAAACCTGTCAAAACAAGCTAG: -0.421; TATCTAGTTCTCTCACACCCAG: -0.809. In turn, TATTTTATGTGGATGGACCTAT returned a sensor-assay potency score (higher = more potent) of 0.313. On the same count and under the same terms, next, TTGGTGTACATCTTGCTGCAGC: -0.584. Turning to TAACATTGCCATGTCCCTCTGG, the sensor-assay potency score (higher = more potent) turned out to be 0.313. Same read-out and setting: next, TGGATCTGCAGCAACACTGGGA: -0.384.

Regarding TTAAATTTCAAATTTACACAAA, the sensor-assay potency score (higher = more potent) was -0.919. Still for that read-out and setting: the same measure for TATATTTTTATGAAGGACCAAA: -0.999; for AAACTCTTCAATCTCCTCCAGG: -0.475; for TCTCGCACACAGGACACTGGTA: -0.647.
